“And” between values parts separate entries of the source, which are not always exact repeats. Equal values may be shown once.

One may read the cell viability as a read-out of living cells in per cent, often relative to untreated cells.

The test concerns K562. Kind of test: cell viability relative to vehicle control; higher = less cytotoxic. Conditions: 10 µM; SRSF2 genotype: SRSF2 P95H/wt. In a few lines:
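Each screen used CRISPR-edited mutant and wild-type clones from four leukaemia lines. Compounds were acoustically dispensed at a single 10 µM dose, and CellTiter-Glo luminescence was read after 48 h with the supernatant first removed. Viability was analysed in Genedata Screener and given as percent of the on-plate vehicle control.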
On to `COc1ccc2cc(C(=O)O)ccc2c1` [6-Methoxy-2-naphthoic acid], for which the cell viability is 108% and 98.7%.
`OC[C@H]1O[C@H](OCC2O[C@@H](O)[C@H](O)[C@@H](O)[C@@H]2O)[C@H](O)[C@@H](O)[C@H]1O` (some centres not stated) [Melibiose]: the cell viability was 108% and 104%.
Next, `CNC(=O)c1ccc(-c2cnc3ncc(Cc4ccc5ncccc5c4)n3n2)cc1F`: 95% and 101%.
Take `Nc1cc(C(Cl)=C(Cl)Cl)c(S(N)(=O)=O)cc1S(N)(=O)=O` [Clorsulon]: the cell viability was 92.3% and 94.2%.
For the compound `C[C@H](CCC(=O)O)[C@H]1CC[C@H]2[C@@H]3C[C@H](O)[C@@H]4C[C@H](O)CC[C@]4(C)[C@H]3CC[C@]12C` [Hyodeoxycholic acid (HDCA)], the cell viability was 92.5% and 93.9%.
To `COc1ccc(C[C@@H]2c3cc(Oc4cc(C[C@@H]5c6cc(OC)c(OC)cc6CCN5C)ccc4O)c(OC)cc3CCN2C)cc1` [Neferine] belongs 109% and 107%.
Next, `CN1CC(O)c2cc(N=NC(N)=O)c(O)cc21` (configuration not stated) [Carbazochrome]: 98.5% and 95.6%; `COc1ccccc1N1CCN(CCN(C(=O)C2CCCCC2)c2ccccn2)CC1`: 76.7% and 78.4%; `CCCCCCCCCC[C@H](C(=O)O)[C@]1(C(=O)O)CCC(=O)O1` [Spiculisporic Acid]: 107% and 103%.
Next, `COc1ncnc(NS(=O)(=O)c2ccc(N)cc2)c1OC` [Sulfadoxine (Sulphadoxine)]: 103% and 107%; `OCCc1ccc(O)c(O)c1` [Hydroxytyrosol]: 94.8% and 103%; `CNc1ccc([N+](=O)[O-])c(Nc2ccc3[nH]ncc3c2)n1`: 59.1% and 76.9%.
Turning to `Cc1cc2c(F)c(Oc3ncnn4cc(OC[C@@H](C)O)c(C)c34)ccc2[nH]1`, the cell viability was 94.6% and 98.7%.
Next, `Cc1nc(-c2ccc(OCC(C)C)c(C#N)c2)sc1C(=O)O` [Febuxostat (Uloric)]: 93.4% and 98.2%; `COc1ccc(C(=O)CC(=O)c2ccc(C(C)(C)C)cc2)cc1` [Avobenzone (Parsol 1789)]: 87.3% and 92.5%.
Next, `Nc1ccc(Cl)cc1C(=O)C(F)(F)F` [4-Chloro-2-(trifluoroacetyl)aniline hydrochl]: 106% and 98.3%.
Next, `NC(=O)OCC(COC(N)=O)c1ccccc1` [Felbamate]: 93% and 95%; `O=C1CCC(N2C(=O)c3ccccc3C2=O)C(=O)N1` (configuration not stated) [Thalidomide]: 92.1% and 86.8%; `C[C@@]1(CO)C[C@@H](O)C[C@@]2(C)[C@@H]3CC[C@](C)([C@@H](O)CO)C=C3CC[C@H]12` [Kirenol]: 98.1% and 101%.
Regarding `CCC[C@H](NC(=O)/C(C#N)=C/c1cccc(Br)n1)c1ccccc1` [Degrasyn (WP1130)], the cell viability is 11.2% and 17.4%.
Take `O=C(Nc1ccccc1)N1CCN(c2nc(-c3ccccc3)ns2)CC1`: the cell viability is 79.1% and 89.2%.
For `CCCCCCCCCC=O` [Decyl aldehyde], the cell viability was 98.7% and 94.8%.
Next, `CC1(C)CCC2(C(=O)O)CCC3=C(C(CCl)CC4C3(C)CCC3C4(C)CC(O)C(O)C3(C)C(=O)O)C2C1` (configuration not stated) [Senegenin]: 107% and 97.9%; `CS(=O)(=O)Nc1cc2occ(NC=O)c(=O)c2cc1Oc1ccccc1` [Iguratimod]: 107% and 95.3%; `OC[C@H]1O[C@@H](Oc2cc(O)cc(/C=C/c3ccc(O[C@@H]4O[C@H](CO)[C@@H](O)[C@H](O)[C@H]4O)cc3O)c2)[C@H](O)[C@@H](O)[C@@H]1O` [Mulberroside A]: 94.5% and 95.1%.
For `Cc1ccc(Sc2ccccc2N2CCNCC2)c(C)c1`, the cell viability is 2.01% and 3.74%.
To `Cc1cc(C(O)=C2C(=O)C(=O)N(CCCN3CCOCC3)C2c2ccncc2)ccc1OCc1ccccc1` (configuration not stated) belongs 96.1% and 98.6%; to `CCCCCCNC(=O)n1cc(F)c(=O)[nH]c1=O` [Carmofur], 96% and 94.6%; to `COC(=O)C1=CO[C@@H](O[C@@H]2O[C@H](CO)[C@@H](O)[C@H](O)[C@H]2O)[C@@H]2[C@H](C)O[C@@H](O)C[C@H]12` [Morroniside], 93.4% and 87.6%.
For `Cn1cc(C2=C(c3cccc(N)c3)C(=O)NC2=O)c2ccccc21`, the cell viability was 51.4% and 36.7%.
With `COCC[n+]1c2c(n(Cc3cnccn3)c1C)C(=O)c1ccccc1C2=O` [YM155 (Sepantronium Bromide)], the cell viability is 0.4% and 0.35%.
To `CCOCc1nc2c(N)nc3ccccc3c2n1CC(C)(C)O` [Resiquimod] belongs 94.5% and 96%; to `Cn1sc(=O)n(Cc2ccccc2)c1=O`, 0.36% and 9.05%.
Next, `O=C(CCCCCN1C(=O)c2cccc3cccc(c23)C1=O)NO` [Scriptaid]: 1.69% and 12.5%.
`O=C(O)CNC(=O)c1ccccc1` [Hippuric acid]: the cell viability is 103% and 104%.
In the case of `Cn1cc(-c2ccc3nnc(Sc4ccc5ncccc5c4)n3n2)cn1`, the cell viability is 92% and 94.2%.
To `CS(=O)(=O)c1ccc(-c2cnc(NCc3ccco3)n3cnnc23)cc1` belongs 99.9% and 93.9%.
